In PubChem BioAssay:
Calls of active or inactive are those of the source.

Experiments:
[1] = small molecules captured by biotinylated probe aFSTL3 – biochemical, small-molecule microarray, fluorescence 635/667, stem cell growth factor project, primary screen (AID 1064); details: higher = more signal;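 note: measures binding of the biotinylated anti-FSTL3 antibody to printed compounds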
[2] = binders from COS7 lysate, DM2A8 probe, primary screen, torsin A project, cell lysate, small-molecule microarray, fluorescence 635/667 (AID 1065); details: higher = more signal, COS7 lysate expressing mutant human TOR1A
[3] = small molecules captured by biotinylated probe aFGF2 – biochemical, small-molecule microarray, fluorescence 635/667, stem cell growth factor project, primary screen (AID 1067); details: higher = more signal;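 note: measures binding of biotinylated aFGF2 protein to printed compounds on slides; z-score merges feature fluorescence and signal-to-noise across triplicate slides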
[4] = small molecules captured by biotinylated probe aFGF10 – biochemical, small-molecule microarray, fluorescence 635/667, stem cell growth factor project, primary screen (AID 1071); details: higher = more signal;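 note: score merges 667 nm spot intensity and signal to noise from triplicate slides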
[5] = target: Neurogenic locus notch homolog protein 2 (Homo sapiens) (UniProt Q04721); experiment: small molecules binding Notch2 protein – biochemical, small-molecule microarray, 635 nm fluorescence, stem cell growth factors, primary screen (AID 1073); details: higher = more signal
Chain of Neurogenic locus notch homolog protein 2 (Homo sapiens) (Q04721 whole entry, looked up, canonical isoform): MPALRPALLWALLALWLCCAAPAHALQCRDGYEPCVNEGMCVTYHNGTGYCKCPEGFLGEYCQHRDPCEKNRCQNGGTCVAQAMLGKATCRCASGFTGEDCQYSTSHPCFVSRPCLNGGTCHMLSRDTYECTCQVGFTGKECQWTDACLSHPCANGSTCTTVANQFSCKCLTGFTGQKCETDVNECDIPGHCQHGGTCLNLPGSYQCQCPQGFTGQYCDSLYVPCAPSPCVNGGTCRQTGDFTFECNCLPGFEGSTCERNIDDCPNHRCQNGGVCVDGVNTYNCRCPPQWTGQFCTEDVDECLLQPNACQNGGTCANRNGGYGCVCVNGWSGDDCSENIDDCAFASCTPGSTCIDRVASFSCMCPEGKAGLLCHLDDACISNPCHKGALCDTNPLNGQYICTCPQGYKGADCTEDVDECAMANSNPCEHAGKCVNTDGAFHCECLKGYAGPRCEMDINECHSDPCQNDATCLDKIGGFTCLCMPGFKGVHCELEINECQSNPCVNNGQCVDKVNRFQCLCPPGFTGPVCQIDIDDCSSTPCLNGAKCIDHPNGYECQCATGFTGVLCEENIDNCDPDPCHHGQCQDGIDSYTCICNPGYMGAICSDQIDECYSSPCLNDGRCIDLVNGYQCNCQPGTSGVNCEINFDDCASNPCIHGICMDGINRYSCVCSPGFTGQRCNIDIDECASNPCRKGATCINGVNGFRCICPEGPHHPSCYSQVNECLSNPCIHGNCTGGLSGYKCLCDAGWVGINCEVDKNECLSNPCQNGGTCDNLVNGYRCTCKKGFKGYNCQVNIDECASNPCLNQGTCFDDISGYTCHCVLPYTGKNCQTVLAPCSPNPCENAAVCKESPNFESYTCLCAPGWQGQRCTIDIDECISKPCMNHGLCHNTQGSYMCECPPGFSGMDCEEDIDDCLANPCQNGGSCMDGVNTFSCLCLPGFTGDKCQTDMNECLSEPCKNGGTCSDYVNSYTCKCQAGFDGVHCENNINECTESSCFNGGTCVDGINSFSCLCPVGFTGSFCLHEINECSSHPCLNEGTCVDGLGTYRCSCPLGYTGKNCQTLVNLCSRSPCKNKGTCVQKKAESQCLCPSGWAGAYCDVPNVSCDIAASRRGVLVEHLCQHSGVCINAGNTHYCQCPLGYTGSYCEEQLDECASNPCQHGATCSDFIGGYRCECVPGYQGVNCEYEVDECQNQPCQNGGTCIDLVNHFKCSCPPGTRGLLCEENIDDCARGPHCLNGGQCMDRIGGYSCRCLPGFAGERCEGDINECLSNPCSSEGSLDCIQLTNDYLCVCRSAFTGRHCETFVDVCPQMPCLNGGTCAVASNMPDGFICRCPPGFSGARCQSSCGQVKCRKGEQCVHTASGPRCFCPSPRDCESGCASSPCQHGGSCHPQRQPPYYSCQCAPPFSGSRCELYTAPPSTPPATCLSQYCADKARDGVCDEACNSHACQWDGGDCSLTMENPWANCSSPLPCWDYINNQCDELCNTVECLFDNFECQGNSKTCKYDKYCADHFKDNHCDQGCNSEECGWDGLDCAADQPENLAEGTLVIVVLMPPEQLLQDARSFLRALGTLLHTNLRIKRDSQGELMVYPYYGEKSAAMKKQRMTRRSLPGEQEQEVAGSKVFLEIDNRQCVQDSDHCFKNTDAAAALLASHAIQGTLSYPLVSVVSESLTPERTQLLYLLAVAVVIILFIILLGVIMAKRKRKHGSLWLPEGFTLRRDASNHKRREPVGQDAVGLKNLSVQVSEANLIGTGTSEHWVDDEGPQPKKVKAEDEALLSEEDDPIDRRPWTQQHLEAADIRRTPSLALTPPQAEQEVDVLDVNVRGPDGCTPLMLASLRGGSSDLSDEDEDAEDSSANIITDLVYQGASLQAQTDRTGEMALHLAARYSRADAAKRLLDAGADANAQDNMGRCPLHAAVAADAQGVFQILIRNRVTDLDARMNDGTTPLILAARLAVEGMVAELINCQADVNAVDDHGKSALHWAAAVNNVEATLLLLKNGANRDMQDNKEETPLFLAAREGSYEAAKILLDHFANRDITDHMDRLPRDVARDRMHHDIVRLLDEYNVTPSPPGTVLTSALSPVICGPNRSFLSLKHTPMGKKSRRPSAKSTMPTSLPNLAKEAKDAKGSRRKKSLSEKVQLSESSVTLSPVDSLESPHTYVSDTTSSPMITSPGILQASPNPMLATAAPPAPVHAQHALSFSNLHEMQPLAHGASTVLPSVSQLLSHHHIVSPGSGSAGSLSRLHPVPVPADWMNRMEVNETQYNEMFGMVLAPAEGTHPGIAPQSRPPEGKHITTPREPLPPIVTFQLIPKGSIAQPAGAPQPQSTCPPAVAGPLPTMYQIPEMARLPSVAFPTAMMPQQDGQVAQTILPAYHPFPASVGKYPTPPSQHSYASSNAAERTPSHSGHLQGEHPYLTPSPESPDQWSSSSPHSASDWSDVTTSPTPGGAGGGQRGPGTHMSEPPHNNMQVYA

[6] = target: Pro-neuregulin-1, membrane-bound isoform (Homo sapiens) (UniProt Q02297); experiment: small molecules binding neuregulin-1 protein – biochemical, small-molecule microarray, fluorescence 635/667, psychiatric disease protein project, primary screen (AID 1075); details: NRG1 binding, 635 nm fluorescence, higher = more signal;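 note: score combines 667 nm spot fluorescence with signal to noise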
[7] = tested on: Neuregulin-1 EGF-like domain; experiment: small molecules binding NRG1 EGF domain – biochemical, small-molecule microarray, 635 nm fluorescence, primary screen (AID 1081); details: higher = more signal;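 note: binding of the protein to compounds printed on small-molecule microarray slides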
[8] = FRG1 expression reporter modulators in myotubes – cell-based, C2C12 myotubes, firefly/Renilla luciferase, luminescence, FRG1 inhibition for FSHD, primary screen (AID 1084); details: FRG1 promoter luciferase, higher = more signal, called active from +8 up or from −8 down
[9] = small molecules captured by biotinylated probe aFST – biochemical, small-molecule microarray, fluorescence 635/667, stem cell growth factor project, primary screen (AID 1086); details: higher = more signal;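 note: score merges 667 nm fluorescence with signal-to-noise of each printed compound spot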
[10] = binders of probe aHhip on microarray, primary screen, stem cell growth factor project, biochemical, small-molecule microarray, fluorescence 635/667 (AID 1087); details: higher = more signal;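 note: score merges spot fluorescence at 667nm with spot signal to noise ratio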
[11] = tested on: PRMT1 (protein arginine N-methyltransferase 1); experiment: small molecules binding arginine methyltransferase PRMT1 – biochemical, small-molecule microarray, 635 nm fluorescence, primary screen (AID 1088); details: higher = more signal;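 note: binding of Prmt1 protein to compounds spotted on small-molecule microarray slides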
[12] = growth effects on S. cerevisiae YJM789 – YJM789 clinical isolate, OD600, 24 h, basal, primary screen (AID 1089); details: higher = more signal, called active from +8 up or from −8 down;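 note: growth of clinical yeast isolate S. cerevisiae YJM 789 seeded 1000 cells per well; test concentration not given here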
[13] = S. pombe growth modifiers, basal conditions – strain 972, OD600, 24 h, no modulator, primary screen (AID 1090);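 note: basal condition with compound alone and no growth modifier present; test concentration not given here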; details: S. pombe 972 growth, higher = more signal, called active from +8 up or from −8 down
[14] = budding yeast growth modifiers under rapamycin – strain BY4716, OD600, 96 h, primary screen (AID 1091); note: test concentration not given here; details: S. cerevisiae BY4716 + rapamycin, higher = more signal, called active from +8 up or from −8 down
[15] = target: Torsin-1A-interacting protein 2 (Homo sapiens) (UniProt Q8NFQ8); experiment: small molecules binding lysate-expressed LULL1 – cell lysate, human LULL1 lysate, 635/667 nm fluorescence, primary screen (AID 1092); details: small-molecule microarray, hLULL1 lysate binding, 635 nm fluorescence; higher = more signal;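 note: probe is lysate of COS7 cells overexpressing human LULL1; score merges per-feature 667 nm fluorescence with signal-to-noise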
[16] = optical density change of DRC41 E. coli – strain DRC41, OD650, 24 h, E. coli filamentation project, primary screen (AID 1093);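 note: MC1000 strain lacking acrAB efflux and sulA so SOS filamentation is blocked; test concentration not given here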; details: E. coli DRC41 growth, higher = more signal, called active from +8 up or from −8 down
[17] = probe aLefty2 binding to arrayed compounds – biochemical, biotinylated probe, 635/667 nm fluorescence, primary screen (AID 1094); details: small-molecule microarray, higher = more signal;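 note: score merges spot fluorescence near 667 nm with spot signal-to-noise ratio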
[18] = tested on: Noggin (protein binding on small-molecule microarray); experiment: small molecules binding Noggin protein – biochemical, 635/667 nm fluorescence, primary screen (AID 1095); details: 635 nm fluorescence, higher = more signal;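 note: score merges 667 nm feature fluorescence with signal to noise over triplicate slides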
[19] = target: Neurogenic locus notch homolog protein 3 (Homo sapiens) (UniProt Q9UM47); experiment: small molecules binding NOTCH3 protein – biochemical, 635/667 nm fluorescence, primary screen (AID 1096); details: small-molecule microarray, 635 nm fluorescence, higher = more signal
Chain of Neurogenic locus notch homolog protein 3 (Homo sapiens) (Q9UM47 whole entry, looked up): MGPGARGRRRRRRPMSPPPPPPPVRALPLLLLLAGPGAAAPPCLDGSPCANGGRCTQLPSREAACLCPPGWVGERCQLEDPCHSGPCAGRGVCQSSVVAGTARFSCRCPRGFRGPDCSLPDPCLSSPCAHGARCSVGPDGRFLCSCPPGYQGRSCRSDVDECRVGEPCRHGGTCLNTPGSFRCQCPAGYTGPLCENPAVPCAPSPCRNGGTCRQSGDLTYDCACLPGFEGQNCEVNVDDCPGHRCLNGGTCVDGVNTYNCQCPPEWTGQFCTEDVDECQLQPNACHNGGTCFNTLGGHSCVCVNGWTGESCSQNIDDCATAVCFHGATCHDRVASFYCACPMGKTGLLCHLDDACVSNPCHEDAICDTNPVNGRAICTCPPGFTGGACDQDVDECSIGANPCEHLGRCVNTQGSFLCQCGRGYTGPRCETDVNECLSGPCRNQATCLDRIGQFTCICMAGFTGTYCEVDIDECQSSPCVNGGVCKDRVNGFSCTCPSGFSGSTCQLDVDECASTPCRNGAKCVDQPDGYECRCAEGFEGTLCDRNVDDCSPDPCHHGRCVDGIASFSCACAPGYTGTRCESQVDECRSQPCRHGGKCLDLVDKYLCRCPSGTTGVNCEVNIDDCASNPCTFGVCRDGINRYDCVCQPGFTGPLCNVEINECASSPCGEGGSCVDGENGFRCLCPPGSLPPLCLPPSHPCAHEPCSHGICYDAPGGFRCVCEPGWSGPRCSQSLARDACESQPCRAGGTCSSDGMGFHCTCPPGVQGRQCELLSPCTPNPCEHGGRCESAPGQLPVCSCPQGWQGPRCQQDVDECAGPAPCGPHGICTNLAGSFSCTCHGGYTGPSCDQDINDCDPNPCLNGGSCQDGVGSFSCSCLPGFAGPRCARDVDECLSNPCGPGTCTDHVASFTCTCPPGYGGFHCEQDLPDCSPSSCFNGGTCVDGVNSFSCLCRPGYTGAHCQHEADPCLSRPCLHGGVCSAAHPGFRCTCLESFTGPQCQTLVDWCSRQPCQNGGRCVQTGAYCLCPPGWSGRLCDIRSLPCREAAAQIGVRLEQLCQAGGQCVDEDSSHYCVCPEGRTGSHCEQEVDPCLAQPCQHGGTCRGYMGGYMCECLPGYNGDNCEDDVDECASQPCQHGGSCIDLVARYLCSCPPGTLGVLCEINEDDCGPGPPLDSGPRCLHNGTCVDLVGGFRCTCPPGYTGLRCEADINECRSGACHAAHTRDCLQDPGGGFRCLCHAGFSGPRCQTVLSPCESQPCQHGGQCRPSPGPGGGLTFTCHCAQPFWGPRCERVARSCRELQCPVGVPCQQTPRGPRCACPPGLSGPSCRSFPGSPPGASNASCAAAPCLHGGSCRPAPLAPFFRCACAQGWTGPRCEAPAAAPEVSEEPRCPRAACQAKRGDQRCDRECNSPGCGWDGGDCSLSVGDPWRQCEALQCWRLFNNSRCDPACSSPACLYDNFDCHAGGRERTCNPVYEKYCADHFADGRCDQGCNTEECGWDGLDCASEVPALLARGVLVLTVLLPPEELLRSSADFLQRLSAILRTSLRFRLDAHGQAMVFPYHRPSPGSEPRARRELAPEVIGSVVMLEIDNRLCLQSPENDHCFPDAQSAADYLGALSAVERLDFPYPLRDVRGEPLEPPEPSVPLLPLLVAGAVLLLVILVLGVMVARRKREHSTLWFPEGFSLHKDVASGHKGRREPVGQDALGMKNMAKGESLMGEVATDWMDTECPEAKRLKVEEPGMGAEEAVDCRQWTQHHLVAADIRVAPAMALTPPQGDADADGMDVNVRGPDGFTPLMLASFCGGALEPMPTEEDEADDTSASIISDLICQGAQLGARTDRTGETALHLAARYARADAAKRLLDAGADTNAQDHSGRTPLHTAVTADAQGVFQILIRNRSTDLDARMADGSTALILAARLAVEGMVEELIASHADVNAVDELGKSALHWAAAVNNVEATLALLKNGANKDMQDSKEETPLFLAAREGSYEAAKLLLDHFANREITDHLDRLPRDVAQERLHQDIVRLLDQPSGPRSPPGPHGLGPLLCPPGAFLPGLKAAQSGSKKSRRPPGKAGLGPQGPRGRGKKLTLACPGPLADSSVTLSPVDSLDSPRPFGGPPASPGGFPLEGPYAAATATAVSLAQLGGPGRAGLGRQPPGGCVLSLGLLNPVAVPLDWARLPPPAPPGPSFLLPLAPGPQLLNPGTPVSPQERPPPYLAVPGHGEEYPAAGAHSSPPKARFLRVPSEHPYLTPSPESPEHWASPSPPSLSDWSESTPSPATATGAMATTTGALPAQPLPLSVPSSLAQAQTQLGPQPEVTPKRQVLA

[20] = probe aEGFR binding to arrayed compounds – biochemical, biotinylated probe, 635/667 nm fluorescence, primary screen (AID 1097); details: small-molecule microarray, higher = more signal;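 note: probe is a biotinylated anti-EGFR antibody binding compounds printed on slides; score combines fluorescence near 667 nm and signal to noise of each spot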

Row | SMILES | composite z-score [1] | composite z-score [2] | composite z-score [3] | composite z-score [4] | composite z-score [5] | composite z-score [6] | composite z-score [7] | z-score [8] | composite z-score [9] | composite z-score [10] | composite z-score [11] | z-score [12] | z-score [13] | z-score [14] | composite z-score [15] | z-score [16] | composite z-score [17] | composite z-score [18] | composite z-score [19] | composite z-score [20]
1 | CCOC(=O)[C@H](Cc1ccccc1)NC(=O)CCC1CC(OC(=O)NCc2cccc3ccccc23)CC2(CCCC(COC(=O)NCC(c3ccccc3)c3ccccc3)O2)O1 (stereo not given in full) | -0.222 | 0.578 | -0.0753 | 0.326 | 0.928 | 0.301 | 1.04 | 0.631 (inactive) | 0.329 | -0.169 | 1.5 | -0.803 (inactive) | -0.463 (inactive) | -1.07 (inactive) | 1.17 | -1.09 (inactive) | -0.147 | 0.504 | 0.851 | 0.0117
2 | CO[C@H]1COC(=O)[C@@H](C)COC(=O)[C@@H](OCc2ccccc2)C=C[C@@H]1C | -0.133 | -0.606 | -0.121 | 0.206 | -0.663 | -0.297 | -0.546 | -0.412 (inactive) | -0.155 | 0.0277 | 0.0714 | 1.3 (inactive) | -0.204 (inactive) | 1.03 (inactive) | -0.424 | 0.075 (inactive) | -0.357 | 0.172 | -0.165 | -0.0363
3 | COC(=O)[C@H](C)NC(=O)CCC1CC(OC(=O)NCCc2ccc(F)cc2)CC2(CCCC(COC(=O)NCCC(C)C)O2)O1 (stereo not given in full) | -0.279 | -0.0132 | -0.0407 | 1.11 | 0.824 | 1.26 | 0.888 | 0.033 (inactive) | 0.281 | -0.13 | 0.173 | -1.79 (inactive) | -0.148 (inactive) | -0.104 (inactive) | 2.22 | -0.641 (inactive) | -0.209 | 1.06 | 0.49 | -0.111
4 | O=C1[C@H]2[C@H]3[C@H](O)[C@H](O)CC(=NOCc4ccccc4)[C@H]3CC[C@H]2C(=O)N1Cc1ccc2c(c1)OCO2 | -0.537 | 0.239 | -0.172 | 0.315 | 0.306 | 0.273 | 0.278 | 0.0017 (inactive) | 0.0418 | -0.0003 | 0.437 | -0.627 (inactive) | -0.674 (inactive) | -1.53 (inactive) | 1.1 | 1.26 (inactive) | -0.0766 | 0.273 | 0.546 | 0.0102
5 | COc1cc(O)c(C(=O)C=Cc2ccc3c(c2)OCO3)c(OC)c1 | -0.132 | 0.0414 | 0.0198 | 0.2 | -0.877 | -0.288 | -0.927 | -0.984 (inactive) | -0.155 | 0.0238 | -0.825 | 1.11 (inactive) | 0.561 (inactive) | 2.26 (inactive) | -0.862 | 0.75 (inactive) | -0.127 | 0.257 | 0.124 | -0.113
6 | Cc1ccc(S(=O)(=O)OC[C@H]2CN3[C@H](c4ccc(Br)cc4)[C@@H](C)CC[C@H]3C(=O)O2)cc1 | -0.307 | 0.0709 | -0.106 | 0.255 | 0.0993 | 0.0865 | 1.01 | -0.636 (inactive) | -0.164 | -0.191 | 1.23 | -0.855 (inactive) | -17.8 (active) | -3.38 (inactive) | 1.3 | 2.18 (inactive) | -0.259 | 1.24 | 0.323 | -0.136
7 | O=C1C[C@@H](O)[C@@H](O)[C@@H]2[C@@H]3C(=O)N(Cc4ccccc4)C(=O)[C@@H]3CC[C@@H]12 | -0.281 | 0.311 | -0.0573 | 0.286 | 0.474 | 0.205 | 0.771 | 0.554 (inactive) | -0.0427 | -0.204 | 0.187 | -0.365 (inactive) | -0.136 (inactive) | -0.115 (inactive) | 0.824 | -0.174 (inactive) | -0.14 | 0.45 | 0.618 | -0.0432
8 | CON=C(C)CCC(=O)OC[C@H]1O[C@H](c2ccccc2)C=C[C@@H]1Oc1ccc(OC)cc1 | -0.0269 | 0.0837 | -0.0504 | 0.111 | -0.272 | -0.351 | -0.0622 | 1.89 (inactive) | 0.308 | -0.131 | 0.0846 | 1.34 (inactive) | -0.241 (inactive) | 1.4 (inactive) | -0.225 | 0.403 (inactive) | -0.176 | 0.411 | -0.0061 | -0.0783
9 | COC(=O)CC=C[C@@H](C)[C@@H](C=NOC[C@H]1O[C@H](c2ccccc2)C=C[C@@H]1Oc1ccc(OC)cc1)OC | -0.309 | -0.0766 | -0.14 | 0.304 | -0.639 | -0.549 | -0.282 | 0.532 (inactive) | -0.251 | 0.0373 | -0.356 | -0.337 (inactive) | 0.427 (inactive) | 0.439 (inactive) | -0.072 | -0.19 (inactive) | -0.258 | 0.0133 | -1.13 | -0.253
10 | CC(C)=CCCC(C)=CCON=C1C[C@@H](O)[C@@H](O)[C@@H]2[C@@H]3C(=O)N(c4ccc(F)cc4F)C(=O)[C@@H]3CC[C@H]12 | -0.292 | 0.611 | -0.174 | 0.03 | 1 | 1.06 | 0.849 | -0.389 (inactive) | 0.573 | 0.0976 | 1.54 | -0.912 (inactive) | -0.964 (inactive) | -1.53 (inactive) | 2.05 | -0.159 (inactive) | -0.0413 | 0.819 | 1.09 | -0.0372
11 | CCCNC(=O)OC[C@H]1O[C@H](CCON=C(C)CCN2CCc3nc(CC)c(CC)cc3C2)C=C[C@@H]1Oc1ccc(OC)cc1 | -0.343 | 1.59 | -0.129 | -0.0187 | 0.0329 | 0.51 | 0.428 | 0.31 (inactive) | -0.0665 | 0.5 | 0.285 | -0.348 (inactive) | -2.36 (inactive) | 0.156 (inactive) | 0.73 | 0.004 (inactive) | -0.0539 | 0.559 | -0.286 | -0.0381
